The structures appear in SMILES notation. Records with an inconclusive call do not appear. A number with no mark means an inactive call. Calls follow the shape of the dose curve; as a rule, active = well fitted inhibition curve with a large enough effect; inconclusive = small, poorly fitted or top-dose-only effect; inactive = flat fitted curve, though single readings scatter.

The subject of this test is P94_40. In words: qHTS profiling for inhibitors of Plasmodium falciparum proliferation (AID 504749).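 Also: 0% = DMSO vehicle and full inhibition = artemisinin control; nearly all actives have a fitted effect of over 60% in size.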 As to conditions: P. falciparum in erythrocytes, SYBR Green DNA, 72 h; series mostly up to 28.7 µM; activity, negative = inhibition: at the top concentration. The method, boiled down:
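Infected RBCs, 0.3% parasitemia/2.5% Hct final; cpd 72 h, 37 C, 5% CO2; lysis buffer with saponin/triton/SYBR Green I, o/n RT dark; FI 485/535; norm. to artemisinin (0.29 uM) and DMSO.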
Turning to `COc1cc2c(cc1OC)[C@@H](Cc1cc(OC)c(OC)c(OC)c1)[N+](C)(CCCOC(=O)CC/C=C/CCC(=O)OCCC[N+]1(C)CCc3cc(OC)c(OC)cc3[C@H]1Cc1cc(OC)c(OC)c(OC)c1)CC2` (some centres undefined), the “activity, negative = inhibition” value is -15.9%. The result for `Cc1ncc(COP(=O)(O)O)c(CN)c1O` reads -2.05%. For `C[C@H](N)C(=O)N[C@@H](C)P(=O)(O)O`, the “activity, negative = inhibition” value is 3.98%.

For `CO[C@H]1C[C@@H]2CC[C@@H](C)[C@@](O)(O2)C(=O)C(=O)N2CCCC[C@H]2C(=O)O[C@H]([C@H](C)C[C@@H]2CC[C@@H](OC(=O)C(C)(CO)CO)[C@H](OC)C2)CC(=O)[C@H](C)/C=C(\C)[C@@H](O)[C@@H](OC)C(=O)[C@H](C)C[C@H](C)/C=C/C=C/C=C/1C`, the “activity, negative = inhibition” value is 8.43%. Consider `CC1=C(/C=C/C(C)=C/C=C/C(C)=C/C(=O)Oc2c(C)c(C)c3c(c2C)CC[C@@](C)(CCC[C@H](C)CCC[C@H](C)CCCC(C)C)O3)C(C)(C)CCC1`, for which the “activity, negative = inhibition” value is 3.11%. As to `CCCCCCCCCCCCCC(=O)OCC(COP(=O)([O-])OCC[N+](C)(C)C)OC(=O)CCCCCCCCCCCCC` (centres undefined), the “activity, negative = inhibition” value is -4.24%.

With `CC(C)c1ncc([N+](=O)[O-])n1C`, the “activity, negative = inhibition” value is 6.32%.

In the case of `NC(=O)[C@@H]1CCCN1C(=O)[C@H](Cc1cnc[nH]1)NC(=O)[C@@H]1CCC(=O)N1`, the “activity, negative = inhibition” value is 7.86%. In the case of `Cc1ccccn1` it was 0.851%. In the case of `Nc1nccs1` it was 1.56%. Regarding `O=C(NCCNCC(O)COc1ccc(O)cc1)N1CCOCC1` (centres undefined), the “activity, negative = inhibition” value is 10.2%. Take `CC(C)CCC[C@@H](C)[C@H]1CC[C@H]2[C@@H]3CC=C4C[C@@H](O)CC[C@]4(C)[C@H]3CC[C@]12C`: the “activity, negative = inhibition” value was 12.6%.

Turning to `CS(=O)(=O)OCC(O)C(O)COS(C)(=O)=O` (centres undefined), the “activity, negative = inhibition” value was -6.97%. The result for `NCC[C@H](O)C(=O)N[C@@H]1C[C@H](N)[C@@H](O[C@H]2O[C@H](CN)CC[C@H]2N)[C@H](O)[C@H]1O[C@H]1O[C@H](CO)[C@@H](O)[C@H](N)[C@H]1O` reads 8.44%; that for `OCC(O)CO`, 6.19%. `CCOc1ccc(NC(=S)Nc2ccc(OCC)cc2)cc1`: the “activity, negative = inhibition” value was -9.08%. The result for `CCOC(=O)c1cc(-c2ccccc2)nc2ccc(C)cc12` reads 13.2%; that for `OCl`, 13.2%. In the case of `CCc1ncnc2cc(OC)c(OC)cc12` it was -2.8%.

The record behind these values is PubChem BioAssay (NCATS).
